# The full ranking holds about 140,000 sequences; the median of “enrichment ratio after two sorts for PhoP signalling” is about 0, and the highest 2% start at about 11. The entries come from a sample that favours the highest values as a whole.
# B1: PhoQ; a variant is named by its letters at X, in order, P23837 (parent)
# chain: MKKLLRLFFPLSLRVRFLLATAAVVLVLSLAYGMVALIGYSVSFDKTTFRLLRGESNLFYTLAKWENNKLHVELPENIDKQSPTMTLIYDENGQLLWAQRDVPWLMKMIQPDWLKSNGFHEIEADVNDTSLLLSGDHSIQQQLQEVREDDDDAEMTHSVAVNVYPATSRMPKLTIVVVDTIPVELKSSYMVWSWFIYVLSANLLLVIPLLWVAAWWSLRPIEALAKEVRELEEHNRELLNPATTRELTSLVRNLNRLLKSERERYDKYRTTLTDLTHSLKTPLXXLQXXLRSLRSEKMSVSDAEPVMLEQISRISQQIGYYLHRASMRGGTLLSRELHPVAPLLDNLTSALNKVYQRKGVNISLDISPEISFVGEQNDFVEVMGNVLDNACKYCLEFVEISARQTDEHLYIVVEDDGPGIPLSKREVIFDRGQRVDTLRPGQGVGLAVAREITEQYEGKIVAGESMLGGARMEVIFGRQHSAPKDE
# Variants of: B1
# Assay: enrichment ratio after two sorts for PhoP signalling (ratio (wild type AVST 3.29)); higher = more functional
# Conditions: with PhoP (E. coli)
row,Variant,enrichment ratio
1,VFTM,≤ 0.25
2,KCTM,≤ 0.25
3,VCTM,23
4,NSTM,≤ 0.25
5,VSWM,2.15
6,VSTM,14.3
7,EPCV,≤ 0.25
8,PQFI,≤ 0.25
9,IWAV,≤ 0.25
10,PCTF,≤ 0.25
11,RWFD,≤ 0.25
12,LQLQ,≤ 0.25
13,ALLQ,14.7
14,ASLR,3.29
15,ACLR,8.18
16,VHLQ,≤ 0.25
17,PLLQ,≤ 0.25
18,ACLQ,11.6
19,KCLQ,≤ 0.25
20,AILQ,13.6
21,ASLQ,11.8
22,ADLQ,3.02
23,ASTA,9.73
24,FDLT,≤ 0.25
25,DGHY,≤ 0.25

row,Variant,enrichment ratio
1,FIKM,≤ 0.25
2,HWCE,≤ 0.25
3,SDKP,≤ 0.25
4,YSIR,≤ 0.25
5,WSFS,≤ 0.25
6,KRRI,≤ 0.25
7,SLHA,≤ 0.25
8,IGLE,≤ 0.25
9,TPMA,≤ 0.25
10,KSGA,≤ 0.25
11,ELRR,≤ 0.25
12,FQKN,≤ 0.25
13,CNES,≤ 0.25
14,IDKS,≤ 0.25
15,TVPS,≤ 0.25
16,GGLQ,3.13
17,TKLQ,6.41
18,AQLQ,5.87
19,TGLQ,9.97
20,MGLR,≤ 0.25
21,AYLQ,0.526
22,HKLQ,≤ 0.25
23,AKLQ,41.4
24,MFLQ,≤ 0.25
25,AGLQ,13.5

row,Variant,enrichment ratio
1,MGLQ,16
2,ATLQ,11.5
3,NIMF,≤ 0.25
4,YKKL,≤ 0.25
5,ESDI,≤ 0.25
6,PSMS,≤ 0.25
7,WGKP,≤ 0.25
8,QAMN,≤ 0.25
9,TCTY,14.7
10,HVTY,≤ 0.25
11,LSTY,≤ 0.25
12,VCTY,≤ 0.25
13,SCTY,15.6
14,KCTY,≤ 0.25
15,DNQA,≤ 0.25
16,WMWR,≤ 0.25
17,GEYP,≤ 0.25
18,DMMD,≤ 0.25
19,ACMA,34.1
20,ACMR,1.61
21,ACMK,17.8
22,ACMW,≤ 0.25
23,ACMF,14.4
24,ACGF,6.85
25,ACMG,14.3

row,Variant,enrichment ratio
1,ACMT,10.1
2,ACWF,≤ 0.25
3,ACVA,3.46
4,ACGA,≤ 0.25
5,ACVG,4.01
6,PYWL,≤ 0.25
7,DKNN,≤ 0.25
8,FTRE,≤ 0.25
9,QRLI,≤ 0.25
10,FFKH,≤ 0.25
11,NCDG,≤ 0.25
12,QIFY,≤ 0.25
13,VWPM,≤ 0.25
14,ACMI,21
15,ACWQ,≤ 0.25
16,ACMQ,31.7
17,ACMV,7.12
18,ACIG,12.3
19,ACGG,4.87
20,ACMS,8.75
21,ACVC,1.02
22,WGDV,≤ 0.25
23,VHHQ,≤ 0.25
24,TTPE,≤ 0.25
25,MDFT,≤ 0.25

row,Variant,enrichment ratio
1,RPHC,≤ 0.25
2,NELR,≤ 0.25
3,MQVH,2.29
4,TPTT,≤ 0.25
5,DMQI,≤ 0.25
6,SNCE,≤ 0.25
7,SQQI,2.33
8,SLQI,5.02
9,SPAY,≤ 0.25
10,SNAY,14.8
11,DNQI,22.9
12,SNQI,12.5
13,DNQN,≤ 0.25
14,SQCE,24.1
15,SNYI,0.257
16,NQCE,≤ 0.25
17,REHF,≤ 0.25
18,APRY,≤ 0.25
19,WCFP,≤ 0.25
20,VRKW,≤ 0.25
21,HDVL,≤ 0.25
22,SLKT,≤ 0.25
23,PVHR,≤ 0.25
24,GYTV,≤ 0.25
25,YWVH,≤ 0.25

row,Variant,enrichment ratio
1,HHYP,≤ 0.25
2,SQCI,15.6
3,SQCA,8.55
4,SNHI,≤ 0.25
5,SRSA,≤ 0.25
6,SQSA,3.01
7,SNSA,13.1
8,SQCK,9.83
9,SNCI,21.8
10,SQTH,3.03
11,SNCA,16.8
12,SNDH,≤ 0.25
13,SNHF,≤ 0.25
14,DNPA,≤ 0.25
15,ILGQ,≤ 0.25
16,SFVQ,≤ 0.25
17,YVYP,≤ 0.25
18,FFCP,≤ 0.25
19,LDYA,≤ 0.25
20,SSGM,13.4
21,SSPM,0.954
22,SITW,4
23,SICI,21
24,SICE,1.33
25,SILH,3.1

row,Variant,enrichment ratio
1,SICV,16.6
2,SSWM,6.76
3,SSGD,≤ 0.25
4,KYCV,≤ 0.25
5,SSTM,21.4
6,SQTM,6.18
7,DMMP,≤ 0.25
8,NRRM,≤ 0.25
9,YLRW,≤ 0.25
10,TKFH,≤ 0.25
11,LSNL,≤ 0.25
12,EACR,≤ 0.25
13,HEFW,≤ 0.25
14,LKYV,≤ 0.25
15,WLTM,≤ 0.25
16,SLTM,12.5
17,TSVM,3.12
18,SIMD,4.7
19,PLTM,≤ 0.25
20,KSVM,≤ 0.25
21,KYCS,≤ 0.25
22,SSVM,17.6
23,SICS,16.9
24,SICA,8.12
25,KYAM,≤ 0.25

row,Variant,enrichment ratio
1,SIAM,20.8
2,DEHQ,≤ 0.25
3,SHVQ,≤ 0.25
4,KNSF,≤ 0.25
5,EDWM,≤ 0.25
6,PVLM,≤ 0.25
7,FICM,12.9
8,FIGM,≤ 0.25
9,WICG,≤ 0.25
10,FICK,≤ 0.25
11,KYCG,≤ 0.25
12,SICK,14.6
13,VLTM,≤ 0.25
14,SICG,22
15,SIGM,9.86
16,SIWM,≤ 0.25
17,LLTM,≤ 0.25
18,TLTM,19
19,NHYV,≤ 0.25
20,EHWN,≤ 0.25
